Source: PubChem
In the library only some 2.8% were active in any assay of this set; here they are far more common.
TGFb inhibitor – qHTS for Inhibitors of TGF-b; HepG2 CAGA-GFP TGF-b/SMAD3 reporter, GFP fluorescence, 18 h; TGF-beta stimulated, 500 pg/mL final; Potency, µM (highest dose often 46.1 µM), hits mostly inhibitors; hit rate 1.2% among 410,000; AID 588855, 2011; note: nearly all actives have a fitted effect of over 65% in size
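Cell-based qHTS in HEPG2 carrying a CAGA-GFP Smad reporter; compounds added before 500 pg/mL final TGF-beta, 18 h incubation at 37 degrees C, GFP fluorescence quantified per cell by imaging cytometry.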
HepG2 viability – qHTS for Inhibitors of TGF-b: Cytotox Counterscreen; HepG2 CAGA-GFP viability, ATP luminescence, 18 h; Potency, µM (titrated, usually from 46.1 µM), actives largely listed as cytotoxic; hit rate 0.76% among 410,000; AID 588856, 2011
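CellTiter-Glo luminescence gave cytotoxicity after 18 hours at 37 degrees C. The cells were HepG2 CAGA-GFP in 1% FBS DMEM, stimulated with 500 pg/mL TGF-beta after compound addition. %Activity was normalised to no-cell wells (complete cell-killing) and DMSO (no toxicity), and curves were fitted and classified.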
HTT cytoprotect – qHTS Multiplex Assay to Identify Dual Action Probes in a Cell Model of Huntington: Cytoprotection (ATP); PC12 HTT-Q103 induced, cytoprotection, ATP luminescence, 40 h; Potency, µM (titrated, usually from 56.4 µM), most hits filed as activators; hit rate 0.14% among 230,000; AID 1471, 2008; note: nearly all actives have a fitted effect of over 45% in size
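Readout: ATPlite luminescence (ATP level). Model: stable PC12, inducible Htt exon1 Q103-GFP. Inducer: tebufenozide, 100 nM final. Compounds: dose series. No G418 in medium.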
ATXN2 expr inh – Primary qHTS for Inhibitors of ATXN expression. HEK-293 ATXN2-luciferase reporter, luminescence, 24 h. Potency, µM (titrated, usually from 57 µM), usual class: inhibitors. hit rate 0.72% among 360,000. AID 1745845, 2022; note: nearly all actives have a fitted effect of over 55% in size
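ATXN2-luciferase reporter cells (luciferase flanked by upstream and downstream ATXN2 gene portions) were treated 24 h at 37 °C with compounds at up to 57 uM. SteadyGlo luminescence gave expression; GF-AFC fluorescence gave viability.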
HTT aggregate – qHTS Multiplex Assay to Identify Dual Action Probes in a Cell Model of Huntington: Aggregate Formation (GFP) | AID 1688, 2009 | Potency, µM (highest dose often 46.1 µM), actives largely listed as inhibitors | PC12 HttQ103-GFP aggregates, Acumen cytometry, 40 h | hit rate 1.1% among 220,000; note: nearly all actives have a fitted effect of over 60% in size
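PC12/HTTQ103-GFP, ecdysone-inducible; teb 100 nM; cpd qHTS titration; GFP aggregates read on laser cytometer, Ex 488/Em 500-530 nm.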
S2 tox – Viability Counterscreen for Primary qHTS for Inhibitors of ATXN expression. hit rate 0.49% among 400,000. Potency, µM (doses to about 56.7 µM), hits mostly cytotoxic. S2 cells (HEK-293 line with an ATXN2-luciferase reporter) viability, CellTiter-Fluor protease fluorescence, 24 h; note: nearly all actives have a fitted effect of over 40% in size
A number is an active result; . = inactive; ? = inconclusive; / = no result shown; ! = a repeat was not active; [ ] = another dose, or the depositor's remark. Calls come from the whole dose curve; as a rule, active = well fitted curve in the direction sought with a large enough effect; inconclusive = small, poorly fitted or top-dose-only effect, or another doubt; inactive = no such curve, though single readings can be large; an effect the other way counts as inactive or inconclusive.

SMILES	TGFb inhibitor	HepG2 viability	HTT cytoprotect	ATXN2 expr inh	HTT aggregate	S2 tox
Cc1ccc2[nH]c3nc(CCCn4ccnc4-c4ccccc4)nnc3c2c1	/	/	1µM	/	/	/
CC(C)(CNC(=O)c1cnn(-c2nccc(-c3cccs3)n2)c1C1CC1)N1CCOCC1	/	/	/	/	/	.
CSc1nnc(NC(=O)c2nc(S(=O)(=O)Cc3ccccc3F)ncc2Cl)s1	?	.	/	.	/	?
O=C(NCCCN1CCCCC1)c1ccc2c(c1)sc1nc(-c3ccc(F)cc3)cn12	?	.	/	?	/	.
O=[N+]([O-])c1cc(S(=O)(=O)NCCCN2CCOCC2)ccc1Cl	?	.	.[10 µM]	.	.	.
Cc1nc(N)c(C#N)c(-c2cccnc2)c1C	.	.	.[10 µM]	.	6.3µM	.
CC(=O)C1=C(O)C=C2Oc3c(C(C)=O)c(O)c(C)c(O)c3C2(C)C1=O (stereo not drawn)	/	/	.	.	/	/
O=C(NCCc1nc2ccccc2n1CCOc1cccc2ccccc12)C1CCCCC1	.	.	/	/	/	/
Cc1ccc(S(=O)(=O)/N=C2\C=C(Nc3cccc(C(=O)O)c3)C(=O)c3ccccc32)cc1	13µM	.	/	?	/	?
Cc1ccc2[nH]cc(C(c3ccccc3)c3ccc(C)s3)c2c1 (stereo not drawn)	13µM	11µM	/	?	/	?
Cc1cccc(C(=O)N2CCC(=O)N(C(COCc3cccc(C(F)(F)F)c3)Cc3ccccc3)CC2)c1 (stereo not drawn)	?	.	/	.	.	32µM
O=S(=O)(c1ccccc1)N1CCN(c2ccnc3cc(Cl)ccc23)CC1	?	.	.	13µM	?	?
CCN(CC)CCNC(=O)c1ccc2c(c1)sc1nc(-c3ccc(F)cc3)cn12	11µM	16µM	/	/	/	/
O=C(C[n+]1ccccc1)c1ccc(O)c(O)c1	.	.	/	/	/	/
O=C(N/N=C/c1c(O)ccc2ccccc12)c1cccc(C(F)(F)F)c1	?	.	/	3µM	4µM	/
COc1cc2c(cc1OC)[C@H](C)N(CC1C(=O)O[C@@H]3C[C@@]4(C)CCC[C@H](C)[C@@]45OC5[C@H]13)CC2 (stereo partly drawn)	/	/	8.9µM	/	/	/
Cn1ccsc1=NC(=O)c1ccc([N+](=O)[O-])o1	28µM	.	/	.	/	.
Cc1cccnc1C(c1ccc(F)cc1)N(C)C(=O)C1CCN(CCCOc2ccc(F)cc2)CC1 (stereo not drawn)	.	.	/	.	/	?
CCOC(=O)c1ccc(N2C(=O)c3[nH]nc(-c4ccccc4)c3C2c2cccs2)cc1 (stereo not drawn)	7.08µM	.	/	/	/	/
CCc1ccc(C2c3c(-c4ccccc4O)n[nH]c3C(=O)N2Cc2ccncc2)cc1 (stereo not drawn)	?	.	/	.	/	25.1µM
Cc1ccc(Cl)cc1-n1ncc2c(NC3CCCCCC3)ncnc21	11µM	.	/	?	/	?
Cn1nnnc1Sc1ncnc2scc(-c3ccccc3C(F)(F)F)c12	?	.	/	?	/	?
CC(C)n1c(C=C[C@H](O)C[C@H](O)CC(=O)O)c(-c2ccc(F)cc2)c2ccccc21	/	/	/	.	/	/
COc1ccc(Cl)cc1NC(=O)NC1CCCCC1	.	.	.	.	.[9.22 µM]	.
CC(C)(C)OC(=O)N1CCC(c2c(C(=O)N3CCN(C4CCCCC4)CC3)cnn2-c2ccccc2)CC1	.	.	/	/	/	.
SMILES	TGFb inhibitor	HepG2 viability	HTT cytoprotect	ATXN2 expr inh	HTT aggregate	S2 tox
CCN(C(=O)c1cccs1)c1nc(-c2ccc(OC)cc2)cs1	.	.	.	.	.	.
O=C(NCC1Cc2cccc(-c3nccs3)c2O1)c1ccnc(Cl)c1 (stereo not drawn)	/	/	/	/	/	.
O=C1NC(=O)C(c2ccccc2[N+](=O)[O-])=C1Nc1ccc(O)c(Cl)c1	?	.	13µM!	.	/	?
COc1ccc(Cl)c(Cn2cnc3c(cnn3C(C)(C)C)c2=O)c1F	.	.	/	/	/	/
Cc1c(C(=O)NCCCc2ccncc2)cnn1-c1ncc2c(n1)-c1ccccc1CC2	/	/	/	/	/	.
C=CCn1c(=O)n(C2OC(CO)C(O)C2O)c2nc(N)[nH]c(=O)c21 (stereo not drawn)	/	/	.	/	.	/
O=C(Nc1cccc(Oc2ccccc2)c1)c1ccc(-n2cncn2)c2ccoc12	.	.	/	.	/	6.3µM
